# A number with no mark means an inactive call. Records with an inconclusive call do not appear. A call without a number means that no potency is given here. The source made the active and inactive calls. Unless noted, calls come from the whole dose curve; as a rule, active = well fitted curve in the direction sought with a large enough effect; inconclusive = small, poorly fitted or top-dose-only effect, or another doubt; inactive = no such curve, though single readings can be large; an effect the other way counts as inactive or inconclusive. Bridge positions count the residues as written; N and C are the ends. Square brackets hold non-standard residues; d marks the D form. Peptide text beside a SMILES is read from it. * marks the point of attachment. Ileψ(thiazoline)Cys = CC[C@H](C)[C@H](N)C1=N[C@H](C(=O)*)CS1; d(aIle) = CC[C@H](C)[C@@H](N)C(=O)O; dOrn = NCCC[C@@H](N)C(=O)O
# Key:
# [1] = molecular target: ATP-dependent 6-phosphofructokinase (Trypanosoma brucei brucei) (UniProt O15648); experiment: qHTS Assay to Find Inhibitors of T. brucei phosphofructokinase: hit validation (AID 492961);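 note: luminescence reports ADP formed as PFK phosphorylates fructose-6-phosphate with ATP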
# Outline: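 Percent activity derived from corrected luminescence, normalized between 0x and 1x enzyme controls, then fitted to concentration-response curves. Conditions: 1.25 nM PFK, 0.1 mM ATP, 0.5 mM F6P, 45 min RT.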
# [2] = S16 Schwann cell PMP22 intronic element firefly luciferase assay (AID 624032); note: nearly all actives have a fitted effect of over 30% in size
# Outline: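 Rat S16 Schwann cells stably carrying a PMP22 intronic element-driven Fluc reporter were seeded overnight, then exposed to compounds for 24 h at 37 °C. Luminescence was normalized to PTC124 (positive control) and DMSO (0% activity).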
# [3] = test system: DIV14; experiment: qHTS profiling for inhibitors of Plasmodium falciparum proliferation (AID 504749); note: nearly all actives have a fitted effect of over 60% in size; note: potency is the fitted concentration of half-maximal effect; details: P. falciparum in erythrocytes, SYBR Green DNA, 72 h; series mostly up to 12.8 µM
# Outline: (§1)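 Parasite proliferation within erythrocytes, 72 h exposure. Endpoint: SYBR Green I fluorescence after overnight lysis at room temperature. Controls: 0.29 uM artemisinin, DMSO.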
# [4] = test system: DIV17; experiment: as above; details: P. falciparum in erythrocytes, SYBR Green DNA, 72 h; series mostly up to 12.8 µM
# Outline: as §1
# [5] = test system: PAD; experiment: as above; details: P. falciparum in erythrocytes, SYBR Green DNA, 72 h; series mostly up to 12.8 µM
# Outline: as §1
# [6] = test system: TAB109; experiment: as above; details: P. falciparum in erythrocytes, SYBR Green DNA, 72 h; series mostly up to 12.8 µM
# Outline: as §1
# [7] = qHTS Assay for Identification of Small Molecule Agonists for Hypoxia Response Element Signaling Pathway (AID 914; active = well fitted activation curve with a large enough effect in the signal ratio, with a control signal flat, not every such curve was filed as active; the % refers to the signal ratio); details: ME-180 (cervical carcinoma) HRE-bla reporter, beta-lactamase ratio, CoCl2, 17 h; activation: stronger effect = higher value
# Outline: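 HRE-bla ME-180 cells with beta-lactamase reporter under hypoxia response element, compounds with EC50 CoCl2 for 17 hours at 37 C. CCF4 substrate, 460nm/530nm emission ratio gave %Activity; AC50 from titration series.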
# [8] = molecular target: Cytochrome P450 3A4 (Homo sapiens) (UniProt P08684); experiment: qHTS Assay for Activators of Cytochrome P450 3A4 (AID 885); note: nearly all actives have a fitted effect of over 65% in size; note: potency is the fitted concentration of half-maximal effect
# Outline: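 Signal was normalized against complete inhibition by 57 uM ketoconazole. The reaction used 20nM CYP3A4 with 25uM Luciferin-PPXE, 10-min compound preincubation and a 60-min NADPH-supported step at RT.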
# [9] = test system: CP194; experiment: qHTS profiling for inhibitors of Plasmodium falciparum proliferation (AID 504749); note: nearly all actives have a fitted effect of over 60% in size; note: potency is the fitted concentration of half-maximal effect; details: P. falciparum in erythrocytes, SYBR Green DNA, 72 h; series mostly up to 12.8 µM
# Outline: as §1
# [10] = test system: CP203; experiment: as above; details: P. falciparum in erythrocytes, SYBR Green DNA, 72 h; series mostly up to 12.8 µM
# Outline: as §1
# [11] = test system: CP286; experiment: as above; details: P. falciparum in erythrocytes, SYBR Green DNA, 72 h; series mostly up to 12.8 µM
# Outline: as §1
# [12] = test system: CP291; experiment: as above; details: P. falciparum in erythrocytes, SYBR Green DNA, 72 h; series mostly up to 12.8 µM
# Outline: as §1
# [13] = test system: CP335; experiment: as above; details: P. falciparum in erythrocytes, SYBR Green DNA, 72 h; series mostly up to 12.8 µM
# Outline: as §1
# [14] = test system: GB4; experiment: as above; details: P. falciparum in erythrocytes, SYBR Green DNA, 72 h; series mostly up to 12.8 µM
# Outline: as §1
# [15] = test system: P93_24; experiment: as above; details: P. falciparum in erythrocytes, SYBR Green DNA, 72 h; series mostly up to 12.8 µM
# Outline: as §1
# [16] = test system: P94_40; experiment: as above; details: P. falciparum in erythrocytes, SYBR Green DNA, 72 h; series mostly up to 12.8 µM
# Outline: as §1
# [17] = molecular target: Cytochrome P450 3A4 (Homo sapiens) (UniProt P08684); experiment: qHTS Assay for Inhibitors and Substrates of Cytochrome P450 3A4 (AID 884); note: nearly all actives have a fitted effect of over 50% in size; note: potency is the fitted concentration of half-maximal effect
# Outline: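 20 nM human CYP3A4 with 25 uM Luciferin-PPXE (at KM) in 200 mM KPO4, preincubated 10 min with compound; NADPH regeneration started a 60 min RT reaction. Luciferin detected by luminescence, normalized to 57 uM ketoconazole as full inhibition.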
# [18] = Confirmation and Secondary Assay for Modulators of Hemoglobin Beta Chain Splicing at IVS2 705 locus (AID 930);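 note: HeLa cells stably expressing the EGFP-705 splicing reporter; GFP fluorescence per well restored by corrected splicing of the IVS2-705 intron in EGFP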
# Outline: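 HeLa cells stably carrying EGFP interrupted by mutant beta-globin intron 2 (IVS2-705) treated 2 days at 37C with compound; 500 nM antisense PNA as control. Correct splicing read as total peak GFP intensity per well by laser-scanning cytometry.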
# Sequence of ATP-dependent 6-phosphofructokinase (Trypanosoma brucei brucei) (O15648 whole entry, looked up): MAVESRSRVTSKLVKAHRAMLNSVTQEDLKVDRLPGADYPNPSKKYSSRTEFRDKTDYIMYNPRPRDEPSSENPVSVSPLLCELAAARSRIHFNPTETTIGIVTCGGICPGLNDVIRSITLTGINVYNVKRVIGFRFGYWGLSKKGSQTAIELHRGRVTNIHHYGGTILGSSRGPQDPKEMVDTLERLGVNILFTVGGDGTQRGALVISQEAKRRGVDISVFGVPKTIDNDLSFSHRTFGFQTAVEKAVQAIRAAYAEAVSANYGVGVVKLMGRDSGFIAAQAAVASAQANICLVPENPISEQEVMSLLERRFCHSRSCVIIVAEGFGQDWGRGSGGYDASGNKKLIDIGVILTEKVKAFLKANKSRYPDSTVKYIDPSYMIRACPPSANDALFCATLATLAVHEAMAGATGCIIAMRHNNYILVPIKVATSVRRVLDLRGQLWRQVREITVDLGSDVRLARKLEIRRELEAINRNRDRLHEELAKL
# Sequence of Cytochrome P450 3A4 (Homo sapiens) (P08684 whole entry, looked up): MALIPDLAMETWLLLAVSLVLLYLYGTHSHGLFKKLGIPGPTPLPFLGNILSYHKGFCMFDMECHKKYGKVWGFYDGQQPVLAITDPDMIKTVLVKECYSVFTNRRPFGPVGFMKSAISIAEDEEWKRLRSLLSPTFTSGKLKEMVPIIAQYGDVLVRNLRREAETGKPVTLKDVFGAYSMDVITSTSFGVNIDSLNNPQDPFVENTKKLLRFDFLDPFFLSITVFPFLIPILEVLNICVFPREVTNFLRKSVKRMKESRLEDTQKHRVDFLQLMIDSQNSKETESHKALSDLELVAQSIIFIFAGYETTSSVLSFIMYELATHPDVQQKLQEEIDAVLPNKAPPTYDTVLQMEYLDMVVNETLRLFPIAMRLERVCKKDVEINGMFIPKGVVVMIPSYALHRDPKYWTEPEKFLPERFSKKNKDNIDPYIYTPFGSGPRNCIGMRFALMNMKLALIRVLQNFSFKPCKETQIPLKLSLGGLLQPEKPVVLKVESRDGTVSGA
smiles,measurement,setting,value
CO[C@H]1[C@H](O[C@H]2O[C@@H](C)[C@@H](O[C@@H]3C[C@](C)(O)[C@H](O)[C@H](C)O3)[C@@H](N(C)C)[C@@H]2O)[C@@H](CC=O)C[C@@H](C)[C@@H](O[C@H]2CC[C@H](N(C)C)[C@H](C)O2)/C=C\C=C/C[C@@H](C)OC(=O)C[C@H]1O,outcome,[1],inactive
same,Potency,[2],inactive
same,Potency,[3],inactive
same,Potency,[4],inactive
same,Potency,[5],inactive
same,Potency,[6],1.58 µM (active)
CC(=O)S[C@H]1CC2=CC(=O)CC[C@@]2(C)[C@H]2CC[C@@]3(C)[C@H](CC[C@]34CCC(=O)O4)[C@@H]12,activation,[7],-20.6%
CO[C@H]1[C@H](O[C@H]2O[C@@H](C)[C@@H](O[C@@H]3C[C@](C)(O)[C@H](OC(=O)CC(C)C)[C@H](C)O3)[C@@H](N(C)C)[C@@H]2O)[C@@H](CC=O)C[C@@H](C)[C@@H](O)/C=C\C=C/C[C@@H](C)OC(=O)C[C@H]1OC(C)=O,Potency,[8],inactive
same,outcome,[1],inactive
same,Potency,[2],inactive
same,Potency,[6],1 µM (active)
CCCC(=O)Nc1ccc(OC[C@@H](O)CNC(C)C)c(C(C)=O)c1,outcome,[1],inactive
same,Potency,[2],inactive
Cc1c(C)c2c(c(C)c1O)CC[C@@](C)(C(=O)O)O2,Potency,[8],inactive
CC(=O)OCC(=O)[C@@]12OC(C)(C)O[C@@H]1C[C@H]1[C@H]3C[C@H](F)C4=CC(=O)C=C[C@@]4(C)[C@]3(F)[C@H](O)C[C@@]12C,Potency,[2],inactive
same,Potency,[9],inactive
same,Potency,[10],inactive
same,Potency,[11],inactive
same,Potency,[12],inactive
same,Potency,[13],inactive
same,Potency,[3],inactive
same,Potency,[4],inactive
same,Potency,[14],inactive
same,Potency,[15],inactive
same,Potency,[16],inactive
same,Potency,[5],inactive
same,Potency,[6],inactive
C[C@@]12CCC(=O)C[C@@H]1CC(=O)[C@H]1[C@H]3CCC[C@]3(C)C(=O)C[C@@H]12 (tested in a mixture with another compound),activation,[7],-12.7%
CCCCC[C@H](O)/C=C\[C@H]1[C@H](C/C=C\CCCC(=O)O)[C@@H](O)C[C@H]1O (tested in a mixture with another compound),outcome,[1],inactive
same,Potency,[2],inactive
same,Potency,[9],inactive
same,Potency,[10],inactive
same,Potency,[11],inactive
same,Potency,[12],inactive
same,Potency,[13],inactive
same,Potency,[3],inactive
same,Potency,[4],inactive
same,Potency,[14],inactive
same,Potency,[15],inactive
same,Potency,[16],inactive
same,Potency,[5],inactive
same,Potency,[6],inactive
CC(=O)OCC(=O)[C@@]1(OC(C)=O)[C@H](C)C[C@H]2[C@@H]3C[C@H](F)C4=CC(=O)C=C[C@@]4(C)[C@]3(F)[C@H](O)C[C@@]21C,Potency,[17],inactive
same,Potency,[8],6.31 µM (active)
CS(=O)(=O)c1ccc([C@H](O)[C@H](CO)NC(=O)C(Cl)Cl)cc1,Potency,[2],inactive
same,Potency,[3],inactive
same,Potency,[4],inactive
same,Potency,[5],inactive
COc1ccc([C@@H]2CC(=O)c3c(O)cc(O)cc3O2)cc1O,Potency,[17],15.8 µM (active)
Fc1ccc(Nc2nc(-c3cccnc3)nc3ccccc23)cc1,Potency,[18],inactive
COc1ccc(OC)c([C@H](O)CNC(=O)CN)c1,outcome,[1],inactive
same,Potency,[9],inactive
same,Potency,[10],inactive
same,Potency,[11],inactive
same,Potency,[12],inactive
same,Potency,[13],inactive
same,Potency,[3],inactive
same,Potency,[4],inactive
same,Potency,[14],inactive
same,Potency,[15],inactive
same,Potency,[16],inactive
same,Potency,[5],inactive
same,Potency,[6],inactive
COc1cc(OC)c2c(c1Cl)O[C@@]1(C2=O)[C@H](C)CC(=O)C[C@@H]1OC,Potency,[8],inactive
C[C@@H]1C[C@H]2[C@@H]3C[C@H](F)C4=CC(=O)C=C[C@@]4(C)[C@]3(F)[C@H](O)C[C@]2(C)[C@@]1(O)C(=O)CO,outcome,[1],inactive
same,Potency,[9],inactive
same,Potency,[10],inactive
same,Potency,[11],inactive
same,Potency,[12],inactive
same,Potency,[13],inactive
same,Potency,[3],inactive
same,Potency,[4],inactive
same,Potency,[14],inactive
same,Potency,[15],inactive
same,Potency,[16],inactive
same,Potency,[5],inactive
same,Potency,[6],inactive
NCc1ccccc1CC(=O)N[C@@H]1C(=O)N2C(C(=O)O)=C(CSc3nnnn3CC(=O)O)CS[C@@H]12,outcome,[1],inactive
same,Potency,[2],inactive
same,Potency,[9],inactive
same,Potency,[10],inactive
same,Potency,[11],inactive
same,Potency,[12],inactive
same,Potency,[13],inactive
same,Potency,[3],inactive
same,Potency,[4],inactive
same,Potency,[14],inactive
same,Potency,[15],inactive
same,Potency,[16],inactive
same,Potency,[5],inactive
same,Potency,[6],inactive
CCC(=O)OCC(=O)[C@@]1(OC(=O)CC)[C@H](C)C[C@@H]2[C@@H]3[C@H]([C@@H](O)C[C@@]21C)[C@]1(C)C=CC(=O)C=C1C[C@@H]3Cl,outcome,[1],inactive
same,Potency,[2],inactive
same,Potency,[9],inactive
same,Potency,[3],5.1 µM (active)
CC[C@H](C)[C@H](N)C1=N[C@H](C(=O)N[C@@H](CC(C)C)C(=O)N[C@@H](CCC(=O)O)C(=O)N[C@@H](C(=O)N[C@H]2CCCCNC(=O)[C@@H](CC(N)=O)NC(=O)[C@@H](CC(=O)O)NC(=O)[C@@H](Cc3cnc[nH]3)NC(=O)[C@@H](Cc3ccccc3)NC(=O)[C@@H]([C@@H](C)CC)NC(=O)[C@@H](CCCN)NC2=O)[C@@H](C)CC)CS1 ({Ileψ(thiazoline)Cys}-LE[d(aIle)]K[dOrn][d(aIle)][dF][dH][dD][dN]; lactam 4-C),activation,[7],-5.24%
same,Potency,[2],inactive
same,Potency,[9],inactive
same,Potency,[10],inactive
same,Potency,[11],inactive
same,Potency,[12],inactive
same,Potency,[13],inactive
same,Potency,[3],inactive
same,Potency,[4],inactive
same,Potency,[14],inactive
same,Potency,[15],inactive
same,Potency,[16],inactive
same,Potency,[5],inactive
same,Potency,[6],inactive
CO[C@@H]1C[C@H](O[C@H]2[C@@H](C)[C@H](O[C@@H]3O[C@@H](C)C[C@@H](N(C)C)[C@@H]3OC(C)=O)[C@H](C)C[C@]3(CO3)C(=O)[C@H](C)[C@H](OC(C)=O)[C@H](C)[C@H](C)OC(=O)[C@@H]2C)O[C@H](C)[C@@H]1OC(C)=O,Potency,[2],inactive
same,Potency,[9],inactive
same,Potency,[10],inactive
same,Potency,[11],inactive
same,Potency,[12],inactive
same,Potency,[3],inactive
same,Potency,[4],inactive
same,Potency,[15],inactive
same,Potency,[16],inactive
same,Potency,[5],inactive
same,Potency,[6],inactive
C[C@H](O)Cn1cnc2c1c(=O)n(C)c(=O)n2C,outcome,[1],inactive
same,Potency,[2],inactive
same,Potency,[9],inactive
same,Potency,[10],inactive
same,Potency,[11],inactive
same,Potency,[12],inactive
same,Potency,[13],inactive
same,Potency,[3],inactive
same,Potency,[4],inactive
same,Potency,[14],inactive
same,Potency,[15],inactive
same,Potency,[16],inactive
same,Potency,[5],inactive
same,Potency,[6],inactive
CCN[C@@H]1C[C@H](N)[C@H](O[C@H]2OC(CN)=CC[C@H]2N)[C@@H](O)[C@H]1O[C@H]1OC[C@@](C)(O)[C@@H](NC)[C@@H]1O,outcome,[1],inactive
same,Potency,[2],inactive
same,Potency,[9],inactive
same,Potency,[10],inactive
same,Potency,[11],inactive
same,Potency,[12],inactive
same,Potency,[13],inactive
same,Potency,[3],inactive
same,Potency,[4],inactive
same,Potency,[14],inactive
same,Potency,[15],inactive
same,Potency,[16],inactive
same,Potency,[5],inactive
same,Potency,[6],inactive
CCC[C@@H]1O[C@@H]2C[C@@H]3[C@H]4CCC5=CC(=O)C=C[C@@]5(C)[C@H]4[C@H](O)C[C@@]3(C)[C@@]2(C(=O)CO)O1,outcome,[1],inactive
same,Potency,[2],inactive
same,Potency,[13],10.7 µM (active)
same,Potency,[3],9.53 µM (active)
same,Potency,[15],8.91 µM (active)
same,Potency,[16],11.2 µM (active)
same,Potency,[6],7.94 µM (active)

# — PubChem BioAssay (NCATS)
